Values without a mark were called inactive.
How the values were obtained:
Experiment in all cases: log2 ratio of Biotin-Ahx-Ub-VS probe labelling (fragment/DMSO); higher = less target engagement (more negative = stronger competition), active = hit call of the paper (q ≤ 0.05, log2 ratio ≤ -1)
Details in all cases: compound concentration: 200 uM; treatment time: 3 h
OTUD6B = biological target: T1, OTUD6B (UniProt Q8N6M0)
T1 sequence (whole entry): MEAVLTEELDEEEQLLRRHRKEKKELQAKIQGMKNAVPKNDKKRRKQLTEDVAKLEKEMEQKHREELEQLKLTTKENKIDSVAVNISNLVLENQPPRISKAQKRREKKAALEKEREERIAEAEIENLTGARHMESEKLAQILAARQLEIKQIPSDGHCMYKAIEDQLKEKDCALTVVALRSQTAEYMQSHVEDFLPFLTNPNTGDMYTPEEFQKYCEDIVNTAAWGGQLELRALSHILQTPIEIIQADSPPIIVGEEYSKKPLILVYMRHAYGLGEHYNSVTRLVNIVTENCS
How it was run: (§1)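 Fragment (200 µM) or vehicle was incubated for 3 h with triplicate HEK293T lysate samples of 495 µg, which were then treated with Biotin-Ahx-Ub-VS at 0.5 µM final for 1 h. Labelled DUBs were enriched on NeutrAvidin, digested with LysC and trypsin, and analysed by diaPASEF LC-MS/MS. Values are average log2 fragment/vehicle ratios from an unpaired t-test on global-median-normalised Spectronaut label-free quantities, using proteins with ≥2 unique peptides.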

OTUD7B = biological target: T2, OTUD7B (UniProt Q6GQQ9)
T2 sequence (whole entry): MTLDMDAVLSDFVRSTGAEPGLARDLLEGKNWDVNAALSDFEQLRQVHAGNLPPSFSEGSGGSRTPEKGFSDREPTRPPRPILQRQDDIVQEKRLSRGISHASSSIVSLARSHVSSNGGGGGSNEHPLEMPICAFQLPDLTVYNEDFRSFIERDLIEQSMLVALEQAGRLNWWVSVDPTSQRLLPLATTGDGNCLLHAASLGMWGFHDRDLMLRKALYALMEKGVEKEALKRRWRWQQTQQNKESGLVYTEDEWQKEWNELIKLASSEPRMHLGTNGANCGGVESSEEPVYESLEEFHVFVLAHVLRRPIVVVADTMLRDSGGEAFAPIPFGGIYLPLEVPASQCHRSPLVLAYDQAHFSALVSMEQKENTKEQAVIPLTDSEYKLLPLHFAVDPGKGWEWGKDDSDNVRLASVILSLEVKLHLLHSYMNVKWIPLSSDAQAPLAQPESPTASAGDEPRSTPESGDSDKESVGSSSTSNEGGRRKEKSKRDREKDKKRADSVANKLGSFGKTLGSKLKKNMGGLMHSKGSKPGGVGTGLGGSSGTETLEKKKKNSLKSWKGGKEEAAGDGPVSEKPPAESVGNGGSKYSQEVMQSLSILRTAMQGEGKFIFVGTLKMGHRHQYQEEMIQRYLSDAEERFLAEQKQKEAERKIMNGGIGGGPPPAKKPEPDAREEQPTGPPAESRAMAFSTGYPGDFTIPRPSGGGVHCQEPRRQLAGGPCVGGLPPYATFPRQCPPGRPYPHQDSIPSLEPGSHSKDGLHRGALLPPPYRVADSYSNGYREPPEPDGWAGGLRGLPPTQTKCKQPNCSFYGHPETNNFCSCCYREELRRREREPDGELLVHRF
How it was run: as §1

PRPF8 = PRPF8 (UniProt Q6P2Q9)
How it was run: as §1

PSMD7 = biological target: T3, PSMD7 (UniProt P51665)
T3 sequence (whole entry): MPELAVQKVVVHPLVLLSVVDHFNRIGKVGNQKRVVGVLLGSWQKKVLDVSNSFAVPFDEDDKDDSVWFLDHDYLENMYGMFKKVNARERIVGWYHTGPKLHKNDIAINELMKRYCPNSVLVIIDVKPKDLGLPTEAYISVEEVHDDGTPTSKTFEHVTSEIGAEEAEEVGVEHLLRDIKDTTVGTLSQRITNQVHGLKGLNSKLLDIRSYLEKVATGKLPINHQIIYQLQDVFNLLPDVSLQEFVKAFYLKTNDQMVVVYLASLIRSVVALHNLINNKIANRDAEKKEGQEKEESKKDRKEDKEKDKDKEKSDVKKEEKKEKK
How it was run: as §1

UCHL1 = UCHL1 (UniProt P09936)
How it was run: as §1

UCHL3 = biological target: T4, UCHL3 (UniProt P15374)
T4 sequence (whole entry): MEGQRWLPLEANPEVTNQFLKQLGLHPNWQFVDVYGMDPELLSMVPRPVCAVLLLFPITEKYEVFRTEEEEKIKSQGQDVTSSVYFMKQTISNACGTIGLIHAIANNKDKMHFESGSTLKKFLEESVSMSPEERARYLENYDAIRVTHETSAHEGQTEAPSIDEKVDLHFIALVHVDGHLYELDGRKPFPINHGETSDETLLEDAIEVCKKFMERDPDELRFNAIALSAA
How it was run: as §1

UCHL5 = biological target: T5, UCHL5 (UniProt Q9Y5K5)
T5 sequence (whole entry): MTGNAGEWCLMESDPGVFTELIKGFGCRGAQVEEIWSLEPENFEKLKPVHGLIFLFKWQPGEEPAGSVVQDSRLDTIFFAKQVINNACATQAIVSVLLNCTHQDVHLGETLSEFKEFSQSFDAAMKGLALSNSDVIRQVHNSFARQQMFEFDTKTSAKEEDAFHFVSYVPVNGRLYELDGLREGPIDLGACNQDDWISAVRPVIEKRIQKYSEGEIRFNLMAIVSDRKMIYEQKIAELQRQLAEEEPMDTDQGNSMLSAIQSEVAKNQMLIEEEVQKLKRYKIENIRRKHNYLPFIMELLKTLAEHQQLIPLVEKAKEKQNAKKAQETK
How it was run: as §1

USP10 = USP10 (UniProt Q14694)
How it was run: as §1

USP15 = biological target: T6, USP15 (UniProt Q9Y4E8)
T6 sequence (whole entry): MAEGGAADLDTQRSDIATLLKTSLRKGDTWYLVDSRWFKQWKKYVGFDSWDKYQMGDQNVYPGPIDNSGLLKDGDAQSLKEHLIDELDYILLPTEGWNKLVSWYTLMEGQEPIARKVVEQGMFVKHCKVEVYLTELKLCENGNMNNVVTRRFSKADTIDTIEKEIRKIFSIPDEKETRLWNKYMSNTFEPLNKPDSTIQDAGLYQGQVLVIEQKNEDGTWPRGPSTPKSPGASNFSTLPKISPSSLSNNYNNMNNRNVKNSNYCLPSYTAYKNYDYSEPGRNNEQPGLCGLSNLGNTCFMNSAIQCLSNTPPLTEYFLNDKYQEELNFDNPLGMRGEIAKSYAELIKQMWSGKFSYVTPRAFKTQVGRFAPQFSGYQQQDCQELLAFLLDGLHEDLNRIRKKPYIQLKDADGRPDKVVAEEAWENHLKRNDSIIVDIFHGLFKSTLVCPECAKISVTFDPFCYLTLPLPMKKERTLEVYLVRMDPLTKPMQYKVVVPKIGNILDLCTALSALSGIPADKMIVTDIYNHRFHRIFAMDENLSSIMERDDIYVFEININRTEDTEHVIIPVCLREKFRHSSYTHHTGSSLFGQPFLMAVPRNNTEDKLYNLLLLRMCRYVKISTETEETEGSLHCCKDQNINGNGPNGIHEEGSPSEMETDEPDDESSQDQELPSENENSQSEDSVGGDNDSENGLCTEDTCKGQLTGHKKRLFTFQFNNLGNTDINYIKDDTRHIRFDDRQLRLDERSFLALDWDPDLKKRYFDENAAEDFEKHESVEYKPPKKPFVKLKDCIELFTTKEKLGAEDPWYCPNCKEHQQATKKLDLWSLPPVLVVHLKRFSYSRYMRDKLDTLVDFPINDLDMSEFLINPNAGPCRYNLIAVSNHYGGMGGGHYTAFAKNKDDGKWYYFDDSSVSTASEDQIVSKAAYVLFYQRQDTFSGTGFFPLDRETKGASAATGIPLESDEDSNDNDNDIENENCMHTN
How it was run: as §1

USP16 = USP16 (UniProt Q9Y5T5)
How it was run: as §1

Chain of USP10 (Q14694 whole entry): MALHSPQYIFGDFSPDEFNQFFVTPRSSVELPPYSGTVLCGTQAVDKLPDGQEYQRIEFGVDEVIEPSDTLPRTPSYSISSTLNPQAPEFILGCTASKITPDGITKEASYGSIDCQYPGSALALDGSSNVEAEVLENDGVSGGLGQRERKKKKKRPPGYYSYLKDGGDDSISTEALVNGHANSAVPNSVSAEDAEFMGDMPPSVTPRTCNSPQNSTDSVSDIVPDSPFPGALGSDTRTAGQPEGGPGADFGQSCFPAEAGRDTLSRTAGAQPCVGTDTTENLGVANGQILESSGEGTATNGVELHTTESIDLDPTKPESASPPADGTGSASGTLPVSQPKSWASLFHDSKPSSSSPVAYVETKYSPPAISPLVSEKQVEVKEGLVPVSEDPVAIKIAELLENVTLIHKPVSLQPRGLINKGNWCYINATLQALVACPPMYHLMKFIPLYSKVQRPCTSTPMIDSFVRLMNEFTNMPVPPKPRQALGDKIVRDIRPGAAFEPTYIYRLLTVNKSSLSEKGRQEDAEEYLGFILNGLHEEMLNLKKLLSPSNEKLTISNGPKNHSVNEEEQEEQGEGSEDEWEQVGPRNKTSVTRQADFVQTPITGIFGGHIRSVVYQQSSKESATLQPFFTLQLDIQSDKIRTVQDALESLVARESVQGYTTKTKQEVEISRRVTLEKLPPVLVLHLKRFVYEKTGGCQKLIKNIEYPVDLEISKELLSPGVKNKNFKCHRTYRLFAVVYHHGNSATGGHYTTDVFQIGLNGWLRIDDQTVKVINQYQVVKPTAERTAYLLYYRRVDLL
Chain of USP16 (Q9Y5T5 whole entry, looked up): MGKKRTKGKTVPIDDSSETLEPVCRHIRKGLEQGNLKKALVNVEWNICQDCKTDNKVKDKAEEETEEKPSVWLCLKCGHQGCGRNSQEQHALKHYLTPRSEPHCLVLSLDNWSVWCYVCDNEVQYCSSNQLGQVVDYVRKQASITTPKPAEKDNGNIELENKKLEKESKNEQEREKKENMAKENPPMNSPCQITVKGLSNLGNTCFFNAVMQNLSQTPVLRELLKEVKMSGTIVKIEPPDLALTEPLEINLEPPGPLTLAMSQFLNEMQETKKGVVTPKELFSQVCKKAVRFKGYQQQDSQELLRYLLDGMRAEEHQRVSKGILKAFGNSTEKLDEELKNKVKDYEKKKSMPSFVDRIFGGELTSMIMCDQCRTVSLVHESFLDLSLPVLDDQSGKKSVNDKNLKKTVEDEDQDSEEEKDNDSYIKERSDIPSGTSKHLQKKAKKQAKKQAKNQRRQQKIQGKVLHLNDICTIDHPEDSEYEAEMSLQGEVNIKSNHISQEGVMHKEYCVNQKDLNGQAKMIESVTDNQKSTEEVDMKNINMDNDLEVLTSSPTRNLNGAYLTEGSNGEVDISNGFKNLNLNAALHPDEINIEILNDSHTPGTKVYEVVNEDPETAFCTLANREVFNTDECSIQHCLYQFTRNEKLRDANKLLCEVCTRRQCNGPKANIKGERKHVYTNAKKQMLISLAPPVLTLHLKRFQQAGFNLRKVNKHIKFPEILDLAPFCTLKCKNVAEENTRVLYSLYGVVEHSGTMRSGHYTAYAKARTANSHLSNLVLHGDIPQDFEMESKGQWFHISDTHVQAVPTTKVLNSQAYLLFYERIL
Chain of UCHL1 (P09936 whole entry, looked up): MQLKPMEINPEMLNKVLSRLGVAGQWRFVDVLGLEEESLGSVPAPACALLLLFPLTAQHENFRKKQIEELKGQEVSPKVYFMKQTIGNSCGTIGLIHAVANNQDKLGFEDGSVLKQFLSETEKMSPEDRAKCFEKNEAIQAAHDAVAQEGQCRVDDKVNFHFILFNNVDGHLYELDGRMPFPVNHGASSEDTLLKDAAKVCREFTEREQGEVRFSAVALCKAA

For `O=C(CCl)Nc1nc(-c2cccs2)cs1`, the “log2 ratio of Biotin-Ahx-Ub-VS probe labelling” value (shortened to “log2 ratio”) (OTUD6B) was -0.434, the “log2 ratio” value (OTUD7B) was -0.695 and the “log2 ratio” value (PRPF8) was 0.14. The “log2 ratio” value (PSMD7) was -0.0595, the “log2 ratio” value (UCHL1) was -1.45 (active) and the “log2 ratio” value (UCHL3) was 0.426. The “log2 ratio” value (UCHL5) was -2.61 (active), the “log2 ratio” value (USP10) was -0.0951 and the “log2 ratio” value (USP15) was -0.354. For the same compound, the “log2 ratio” value (USP16) was -0.00927.
